# Experimental data as given in article PMC7826789 (International Journal of Molecular Sciences, 2021).
# Legend:
# Conditions in all cases: Compound Concentration (nM):1000
# [1] = system: CDK3
# [2] = system: CDK4-cyclinD1
# [3] = system: CDK4-cyclinD3
# [4] = system: CDK4
# [5] = system: CDK5
# [6] = system: CDK7
# [7] = system: CDK8
# [8] = system: CDK9
# [9] = system: CDKL1
# [10] = system: CDKL2
# 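Also: KINOMEscan scanMAX binding as percent activity remaining versus control; lower means stronger binding.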
Compound,Percent Control [1] [%],Percent Control [2] [%],Percent Control [3] [%],Percent Control [4] [%],Percent Control [5] [%],Percent Control [6] [%],Percent Control [7] [%],Percent Control [8] [%],Percent Control [9] [%],Percent Control [10] [%]
Cc1cc(O)cc(C)c1/C=C/c1cncc(C(N)=O)c1 [GW435821X],100,97,100,100,100,100,72,100,100,100
COc1cccc(-n2ncc3c(N/N=C/c4ccncc4)ncnc32)c1 [GW784752X],100,49,72,93,90,8.1,100,100,51,46
COc1cc(C=NNc2ncnc3c2cnn3-c2ccccc2)ccc1O [GW513184X],97,89,81,100,64,4,100,100,80,22
CC(C)COC(=O)c1ccc2c(c1)/C(=C/Nc1ccc(S(N)(=O)=O)cc1)C(=O)N2 [GW416981X],42,3.8,13,91,36,3.7,86,100,52,24
CCn1c(-c2nonc2N)nc2c(C#CC(C)(C)O)nc(OCCNC)cc21.Cl [GSK949675],100,100,92,100,85,88,100,100,90,100
CN(C)c1cc2c(Nc3ccc4c(cnn4Cc4ccccc4)c3)ncnc2cn1 [GW282974X],100,81,84,89,39,82,100,100,75,100
CCS(=O)(=O)c1ccc(OC)c(Nc2ncc(-c3cccc(F)c3)o2)c1 [GW621970X],100,99,100,100,100,85,100,100,100,100
Cl.O=C(O[C@H]1CN[C@H](C#Cc2cc3ncnc(Nc4ccc5c(cnn5Cc5ccccc5)c4)c3s2)C1)N1CCOCC1 [GSK200398A],100,68,100,100,100,78,84,87,88,92
Nc1ncnc2occ(-c3ccc(NC(=O)Nc4cc(C(F)(F)F)ccc4F)cc3)c12 [GW770249X],39,96,100,100,63,4.4,0,70,93,31
NS(=O)(=O)c1ccc(N/N=C2\C(=O)Nc3ccc(C(=O)NCCc4c[nH]cn4)cc32)cc1 [GW300660X],100,12,30,100,100,33,100,100,55,100
COC(=O)Nc1nc2ccc(Oc3ccc(NC(=O)Nc4cc(C(F)(F)F)ccc4F)cc3)cc2s1.Cl [GW693917A],100,96,90,100,100,9.3,20,86,73,0
CN1CCN(C(=O)c2ccc(NC(=O)Nc3ccc(N(C)c4ccnc(Nc5ccc(CS(C)(=O)=O)cc5)n4)cc3)cc2)CC1.Cl [GW830263A],100,77,89,83,91,61,85,69,73,1.7
Cl.O=C(Nc1ccc(Oc2ccc3[nH]c(NC(=O)c4ccco4)nc3c2)cc1)Nc1cc(C(F)(F)F)ccc1F [GW683134A],100,100,100,100,100,12,100,100,77,6.5
CCS(=O)(=O)c1ccc(OC)c(Nc2ncc(-c3cccc(OC)c3)o2)c1 [GW580509X],100,93,93,99,100,84,100,100,98,98
COc1cc2ncn(-c3cc(O[C@H](C)c4ccccc4Cl)c(C(N)=O)s3)c2cc1OC [GSK237701A],100,81,100,86,100,76,48,100,94,86
COc1cc(/C=N/Nc2ncnc3[nH]ncc23)ccc1O [GW578748X],100,79,100,92,84,70,83,100,52,100
NS(=O)(=O)c1ccc(Nc2ncc(-c3ccccc3)o2)cc1 [GW572399X],100,60,88,95,100,21,93,100,80,65
COc1cccc(-c2c[nH]c3c(N/N=C/c4ccncc4)ncnc23)c1 [GW814408X],67,26,25,100,82,2.2,100,65,15,26
COc1cc(N2CCN(C(C)C)CC2)ccc1Nc1nc(Nc2ccc(F)cc2C(=O)NC[C@@H](O)CO)c2cc[nH]c2n1 [GSK1392956A],100,85,100,89,100,93,100,100,100,100
COc1ccc2[nH]c3c4[nH]c5ccc(OC)cc5c4c4c(c3c2c1)C(=O)NC4=O [GW296115X],100,82,74,100,75,56,87,58,75,92
